# Assay results published in paper PMC11062922 (Nature Chemical Biology, 2023).
# Like-named read-outs stand apart in the source and are kept apart here.
# Columns and labels:
# Design in all cases: species or system human, MV4-11 + K-562 + COLO205 + SK-N-BE2 + OVCAR-8
# [1] = tested on: AURKA; settings: read-out: apparent Kd; compound concentrations:100 nM and 1000 nM (sheet 'Samples'); n = 1
# [2] = tested on: AURKB; settings: read-out: apparent Kd, n = 1
# [3] = tested on: DDR1; settings: read-out: apparent Kd; compound concentrations:100 nM and 1000 nM (sheet 'Samples'); n = 1
# [4] = tested on: DDR2; settings: read-out: apparent Kd; compound concentrations:100 nM and 1000 nM (sheet 'Samples'); n = 1
# [5] = tested on: FLT3; settings: read-out: apparent Kd; compound concentrations:100 nM and 1000 nM (sheet 'Samples'); n = 1
# [6] = tested on: FLT4; settings: read-out: apparent Kd; compound concentrations:100 nM and 1000 nM (sheet 'Samples'); n = 1
# [7] = tested on: MET; settings: read-out: apparent Kd; compound concentrations:100 nM and 1000 nM (sheet 'Samples'); n = 1
# [8] = tested on: PLK4; settings: read-out: apparent Kd; compound concentrations:100 nM and 1000 nM (sheet 'Samples'); n = 1
# [9] = tested on: RET; settings: read-out: apparent Kd; compound concentrations:100 nM and 1000 nM (sheet 'Samples'); n = 1
# [10] = tested on: TGFBR2; settings: read-out: apparent Kd; compound concentrations:100 nM and 1000 nM (sheet 'Samples'); n = 1
# [11] = tested on: TNK1; settings: read-out: apparent Kd; compound concentrations:100 nM and 1000 nM (sheet 'Samples'); n = 1
# [12] = tested on: EIF2AK1; settings: read-out: apparent Kd, n = 1
# [13] = tested on: STK4; settings: read-out: apparent Kd; compound concentrations: 100 nM and 1000 nM (sheet 'Samples'), CATDS: 0.27037703695169801; n = 1
# [14] = tested on: FECH; settings: read-out: apparent Kd; compound concentrations: 100 nM and 1000 nM (sheet 'Samples'), CATDS: 9.1141958763267306E-2; n = 1
# [15] = tested on: FRK; settings: read-out: apparent Kd; compound concentrations: 100 nM and 1000 nM (sheet 'Samples'), CATDS: 0.20541048122338901; n = 1
# [16] = tested on: HCK; settings: read-out: apparent Kd; compound concentrations: 100 nM and 1000 nM (sheet 'Samples'), CATDS: 0.153376634791901; n = 1
# [17] = tested on: LCK; settings: read-out: apparent Kd; compound concentrations: 100 nM and 1000 nM (sheet 'Samples'), CATDS: 0.126638477949608; n = 1
# [18] = tested on: LYN; settings: read-out: apparent Kd; compound concentrations: 100 nM and 1000 nM (sheet 'Samples'), CATDS: 0.11348132537540701; n = 1
# [19] = tested on: MAP2K5; settings: read-out: apparent Kd; compound concentrations: 100 nM and 1000 nM (sheet 'Samples'), CATDS: 9.4476183920835705E-2; n = 1
# [20] = tested on: TNK2; settings: read-out: apparent Kd; compound concentrations: 100 nM and 1000 nM (sheet 'Samples'), CATDS: 0.38594497215225099; n = 1
# [21] = tested on: AXL; settings: read-out: apparent Kd, n = 1
# [22] = tested on: BMP2K; settings: read-out: apparent Kd, n = 1
# [23] = tested on: FN3KRP; settings: read-out: apparent Kd; compound concentrations: 100 nM and 1000 nM (sheet 'Samples'), CATDS: 0.244187637168161; n = 1
# [24] = tested on: MAP3K5; settings: read-out: apparent Kd; compound concentrations: 100 nM and 1000 nM (sheet 'Samples'), CATDS: 0.21983206185326901; n = 1
# [25] = tested on: PDXK; settings: read-out: apparent Kd; compound concentrations: 100 nM and 1000 nM (sheet 'Samples'), CATDS: 0.28989199258806803; n = 1
# [26] = tested on: MAP3K1; settings: read-out: apparent Kd; compound concentrations:100 nM and 1000 nM (sheet 'Samples'); n = 1
# [27] = tested on: MAP4K5; settings: read-out: apparent Kd; compound concentrations:100 nM and 1000 nM (sheet 'Samples'); n = 1
# [28] = tested on: NUAK2; settings: read-out: apparent Kd; compound concentrations:100 nM and 1000 nM (sheet 'Samples'); n = 1
# [29] = tested on: PLK1; settings: read-out: apparent Kd; compound concentrations:100 nM and 1000 nM (sheet 'Samples'); n = 1
# [30] = tested on: STK10; settings: read-out: apparent Kd; compound concentrations:100 nM and 1000 nM (sheet 'Samples'); n = 1
# [31] = tested on: CLK1; settings: read-out: apparent Kd; compound concentrations: 100 nM and 1000 nM (sheet 'Samples'), CATDS: 0.22469270721715301; n = 1
# [32] = tested on: CLK2; settings: read-out: apparent Kd; compound concentrations: 100 nM and 1000 nM (sheet 'Samples'), CATDS: 0.32192475407013899; n = 1
# [33] = tested on: CLK4; settings: read-out: apparent Kd; compound concentrations: 100 nM and 1000 nM (sheet 'Samples'), CATDS: 0.19159631348183601; n = 1
# [34] = tested on: NTRK1; settings: read-out: apparent Kd; compound concentrations: 100 nM and 1000 nM (sheet 'Samples'), CATDS: 0.180805132487488; n = 1
# [35] = compound concentrations:100 nM and 1000 nM (sheet 'Samples')
structure (smiles),measurement,setting,value
CN1CCN(C(=O)c2ccc(NC(=O)Nc3ccc(N(C)c4ccnc(Nc5ccc(CS(C)(=O)=O)cc5)n4)cc3)cc2)CC1.Cl [GW830263A],potency estimated from few doses,[1],303 nM
same,potency estimated from few doses,[2]; [35],247 nM
same,potency estimated from few doses,[3],816 nM
same,potency estimated from few doses,[4],1150 nM
same,potency estimated from few doses,[5],108 nM
same,potency estimated from few doses,[6],566 nM
same,potency estimated from few doses,[7],2330 nM
same,potency estimated from few doses,[8],873 nM
same,potency estimated from few doses,[9],708 nM
same,potency estimated from few doses,[10],2130 nM
same,potency estimated from few doses,[11],357 nM
Cn1cc(-c2ccc3c(c2)CCN3C(=O)Cc2cccc(F)c2)c2c(N)ncnc21 [GSK2603358A],potency estimated from few doses,"[2]; compound concentrations: 100 nM and 1000 nM (sheet 'Samples'), CATDS: 0.35952241449560002",1280 nM
same,potency estimated from few doses,"[12]; compound concentrations: 100 nM and 1000 nM (sheet 'Samples'), CATDS: 0.39682644993145699",1070 nM
same,potency estimated from few doses,[13],2430 nM
Cc1ccc(C(=O)Nc2ccc(Nc3ccnc4cc(-c5nccs5)ccc34)cc2O)cc1.Cl [GW494702A],potency estimated from few doses,"[2]; compound concentrations: 100 nM and 1000 nM (sheet 'Samples'), CATDS: 8.5065344981926597E-2",1430 nM
same,potency estimated from few doses,[14],1090 nM
same,potency estimated from few doses,[15],152 nM
same,potency estimated from few doses,[16],267 nM
same,potency estimated from few doses,[17],412 nM
same,potency estimated from few doses,[18],547 nM
same,potency estimated from few doses,[19],956 nM
same,potency estimated from few doses,[20],55.9 nM
Cc1cccc(CC(=O)N2CCc3c2ccc(-c2cn(C)c4ncnc(N)c24)c3F)n1 [GSK2656157],potency estimated from few doses,[21]; [35],503 nM
same,potency estimated from few doses,[12]; [35],751 nM
c1ccc(-c2ccnc3[nH]ccc23)cc1 [SB-693578],potency estimated from few doses,"[22]; compound concentrations: 100 nM and 1000 nM (sheet 'Samples'), CATDS: 0.25599665936716798",1680 nM
same,potency estimated from few doses,[23],1850 nM
same,potency estimated from few doses,[24],2330 nM
same,potency estimated from few doses,[25],1330 nM
C[C@@H](Oc1cc(-n2cnc3ccc(OCC4CCN(C)CC4)cc32)sc1C(N)=O)c1ccccc1C(F)(F)F [GSK326090A],potency estimated from few doses,[22]; [35],1900 nM
same,potency estimated from few doses,[26],1240 nM
same,potency estimated from few doses,[27],203 nM
same,potency estimated from few doses,[28],411 nM
same,potency estimated from few doses,[29],67.7 nM
same,potency estimated from few doses,[30],1720 nM
CC(C)S(=O)(=O)N1CCN(Cc2ccc3c(c2)nc(NC(=O)c2ccsc2)n3C[C@H](O)c2ccccc2)CC1 [GW635815X],potency estimated from few doses,"[21]; compound concentrations: 100 nM and 1000 nM (sheet 'Samples'), CATDS: 0.14940898802630401",1630 nM
same,potency estimated from few doses,[31],606 nM
same,potency estimated from few doses,[32],328 nM
same,potency estimated from few doses,[33],843 nM
same,potency estimated from few doses,[34],964 nM
